Bioassay records from PubChem BioAssay.
The list is not random: actives were taken first. Their share in the collection is about 7%.
HP1b binding inh = HTS for Inhibitors of HP1-beta Chromodomain Interactions with Methylated Histone Tails; Chromobox protein homolog 1 (Homo sapiens), P83916; AlphaScreen HP1-beta / biotin-H3K9me3 peptide binding; Potency, µM (series often up to 114 µM), usual class: inhibitors; actives 0.56% (n = 390,000); note: nearly all actives have a fitted effect of over 70% in size
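Compound inhibition of the preformed complex between 50 nM HP1-beta and 50 nM biotinylated H3K9me3 peptide was read by AlphaScreen. Buffer was PBS pH 7.4 with 0.01% Tween-20. Incubations ran 30 min at room temperature, with 10 ug/mL donor/acceptor beads.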
BAZ2B block = qHTS Assay for Inhibitors of BAZ2B; actives 4.4% (n = 360,000); Potency, µM (titrated, usually from 114 µM), hits mostly inhibitors; AlphaScreen BAZ2B-H3K14Ac peptide displacement; Bromodomain adjacent to zinc finger domain protein 2B (Homo sapiens), Q9UIF8; note: nearly all actives have a fitted effect of over 60% in size
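Complex of BAZ2B and biotin-H3K14Ac (50 nM apiece) forms over 30 min at RT, then faces library compounds up to 110 uM for another 30 min; AlphaScreen beads added, 20 min dark incubation, luminescence read.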
PI5P4K alpha inh = qHTS for Inhibitors of phosphatidylinositol 5-phosphate 4-kinase (PI5P4K). Phosphatidylinositol 5-phosphate 4-kinase type-2 alpha (Homo sapiens), P48426. AID 652105, 2013. max response, %. actives 1.2% (n = 330,000). PI5P4Kalpha enzyme, ADP-Glo luminescence, 60 min; active compounds read low; active = max response of -50% or lower; inconclusive = between -30% and -50%; inactive = -30% or higher; note: value at the top dose of about 77 µM
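Enzyme plus substrate dispensed, test compounds pinned in, then ATP (5 microM final) added. After 60 min at RT, ADP-Glo reagent 1 for 45 min and reagent 2 for 30 min preceded luminescence imaging.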
KAT2A inh = qHTS Assay for Inhibitors of GCN5L2. Histone acetyltransferase KAT2A (Homo sapiens), Q92830. GCN5L2 HAT assay, ThioGlo1 CoA-SH fluorescence. Potency, µM (highest dose often 58.9 µM), most hits filed as inhibitors. actives 0.21% (n = 390,000). AID 504327, 2011
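GCN5L2 (20nM final) in 50mM HEPES, 0.1mM EDTA pH 7.5, 0.01% Tween-20 was preincubated 15 min at room temperature with compound, then given ThioGlo1 (50uM), H3(1-25) peptide (75uM) and acetyl-CoA (70uM); CoA-thiol fluorescence (Ex340/Em540) was read at 0 and 20 min.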
JMJD2A Tudor inh = qHTS Assay for Inhibitors of JMJD2A-Tudor Domain | Lysine-specific demethylase 4A (Homo sapiens), O75164 | AlphaScreen JMJD2A-Tudor / H3K4me3 peptide binding | Potency, µM (titrated, usually from 114 µM), usual class: inhibitors | actives 4.4% (n = 390,000); note: nearly all actives have a fitted effect of over 50% in size
PLK1 PBD block = qHTS for Inhibitors of PLK1-PDB (polo-like kinase 1 - polo-box domain): Primary Screen; Serine/threonine-protein kinase PLK1 (Homo sapiens), P53350; Plk1 PBD binding of FITC phosphopeptide, fluorescence polarization; Potency, µM, usual class: inhibitors; actives 2.8% (n = 360,000); note: series mostly up to about 57 µM; nearly all actives have a fitted effect of over 65% in size
12-hLO cuvette = Cuvette-Based Assay for Inhibitors of 12-hLO (12-human lipoxygenase): 8HQ Series - Round 1. purified 12-hLO, cuvette UV 234 nm product formation. Potency, µM, actives largely listed as inhibitors. actives 60% (n = 35). shares compounds with BAZ2B block. AID 2163, 2009;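 active = compounds that slowed 12-hLO product formation enough to yield a measured IC50 potency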
JMJD2E inh-1 = Inhibitors of Human Jumonji Domain Containing 2E (JMJD2E): 8HQs - Round 1 | JMJD2E demethylase, FDH-coupled NADH fluorescence | shares compounds with BAZ2B block | AID 493212, 2011 | actives 89% (n = 130) | Potency, µM (titrated, usually from 57 µM), most hits filed as inhibitors
ME-1 prolif = qHTS Assay for Compounds Blocking the Interaction Between CBF-beta and RUNX1 for the Treatment of Acute Myeloid Leukemia: ME-1 cellular proliferation; Potency, µM (highest dose often 56.1 µM), actives largely listed as inhibitors; shares compounds with BAZ2B block; ME-1 cell proliferation, ATP luminescence, 48 h; actives 20% (n = 140)
JMJD2E inh-2 = Confirmation qHTS Assay for Inhibitors of Human Jumonji Domain Containing 2E (JMJD2E). shares compounds with JMJD2A Tudor inh. Potency, µM (highest dose often 56.8 µM), most hits filed as inhibitors. AID 2677, 2010. actives 93% (n = 140). Recombinant JMJD2E, FDH-coupled NADH fluorescence (FDH is formaldehyde dehydrogenase)
FDH inh = Counterscreen for JMJD2E Inhibitors: qHTS Assay for Inhibitors of Formaldehyde Dehydrogenase (FDH). Potency, µM (titrated, usually from 56.7 µM), actives largely listed as inhibitors. FDH enzyme assay, NADH fluorescence kinetic. actives 10% (n = 140). AID 2680, 2010. shares compounds with JMJD2A Tudor inh
Target sequence (P46154 whole entry, looked up): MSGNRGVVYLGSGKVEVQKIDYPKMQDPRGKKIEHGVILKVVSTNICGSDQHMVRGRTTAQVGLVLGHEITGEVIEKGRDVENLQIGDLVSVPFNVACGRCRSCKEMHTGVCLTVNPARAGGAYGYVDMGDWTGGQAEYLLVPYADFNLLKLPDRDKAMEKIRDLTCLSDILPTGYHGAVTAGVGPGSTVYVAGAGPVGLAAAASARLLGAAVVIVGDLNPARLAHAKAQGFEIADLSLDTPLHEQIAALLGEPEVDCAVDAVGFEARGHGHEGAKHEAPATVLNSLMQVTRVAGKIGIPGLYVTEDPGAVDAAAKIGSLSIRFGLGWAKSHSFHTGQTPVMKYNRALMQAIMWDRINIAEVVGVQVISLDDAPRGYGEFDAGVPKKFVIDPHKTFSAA
Each line names hits and unclear results; the compound was inactive in the other large screens (follow-up assays come after a bar, where shown). Unless noted, calls come from the whole dose curve; as a rule, active = well fitted curve in the direction sought with a large enough effect; inconclusive = small, poorly fitted or top-dose-only effect, or another doubt; inactive = no such curve, though single readings can be large; an effect the other way counts as inactive or inconclusive.

Nc1ccn([C@@H]2O[C@H](CO)[C@@H](O)[C@@H]2O)c(=O)n1	BAZ2B block inconclusive | ME-1 prolif 0.282µM
Nc1nc(CN2CCN(Cc3ccc4c(c3)OCO4)CC2)nc(Nc2ccccc2)n1	BAZ2B block inconclusive, JMJD2A Tudor inh inconclusive
CCC(=O)NC(c1ccc(C)cc1)c1ccc2cccnc2c1O (centres undefined)	BAZ2B block 22.4µM, JMJD2A Tudor inh 79.4µM | 12-hLO cuvette inactive | JMJD2E inh-1 12.6µM | JMJD2E inh-2 12.6µM | FDH inh inactive
COc1ccc2c(c1)-c1nc(N)sc1CC2	HP1b binding inh inconclusive, BAZ2B block inconclusive, JMJD2A Tudor inh inconclusive, PLK1 PBD block inconclusive | ME-1 prolif inactive
CCOC(=O)[C@H]1[C@H]2COc3cc(OC)ccc3[C@@H]2N2C(=O)CN(Cc3ccc(C)cc3)C(=O)[C@@]12C	none
CC1CCCCC1NC(=O)CN1C(=O)NC(C)(c2cc(F)ccc2F)C1=O (centres undefined)	none
Cc1ccc(NC(=O)Cn2c([N+](=O)[O-])cnc2C)cc1	none
CCC(=O)NC(c1ccc(C)cc1)c1cc([N+](=O)[O-])c2cccnc2c1O (centres undefined)	BAZ2B block 3.98µM, JMJD2A Tudor inh 22.4µM, PLK1 PBD block inconclusive | 12-hLO cuvette 2.3µM | JMJD2E inh-1 12.6µM | JMJD2E inh-2 12.6µM | FDH inh inactive
CCC(=O)NC(c1cccs1)c1cc(Cl)c2cccnc2c1O (centres undefined)	none | 12-hLO cuvette 1µM | JMJD2E inh-1 12.6µM | JMJD2E inh-2 12.6µM | FDH inh inactive
CCOc1ccc(-c2nc(CNC(=O)NC3CCCCC3)c(C)o2)cc1	none (no result: PI5P4K alpha inh, PLK1 PBD block)
CCN(CC)C(=S)SSC(=S)N(CC)CC	HP1b binding inh 17.8µM, PI5P4K alpha inh -77.5, KAT2A inh inconclusive, JMJD2A Tudor inh 79.4µM, PLK1 PBD block 0.844µM | ME-1 prolif 0.282µM
O=C1C(CCC(O)c2ccc(F)cc2)C(c2ccc(O)cc2)N1c1ccc(F)cc1 (centres undefined)	none (no result: HP1b binding inh, BAZ2B block, PI5P4K alpha inh, JMJD2A Tudor inh, PLK1 PBD block) | ME-1 prolif inactive
O=C(/C=C/c1ccc([N+](=O)[O-])cc1)NCc1ccccn1	none
O=C(Nc1nnc(-c2ccc(Cl)s2)o1)C1CC1	none (no result: BAZ2B block)
